This note sets out measurements from PubChem BioAssay (NCATS).

Assay [1] deals with Lysosomal acid glucosylceramidase (Homo sapiens) (UniProt P04062). The assay can be described thus: Glucocerebrosidase-p2 (AID 348; in the data active = potency below about 10 µM; also: potency is read from the fitted curve at half-maximal effect). The settings on record: purified GBA, blue fluorogenic substrate, 40 min. In a few lines:
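Compounds titrated from 0.6 nM upwards against 0.2 nM enzyme in pH 5.9 citric acid/KH2PO4, taurocholate, tween-20; blue fluorogenic substrate 80 uM, 40 min room temperature, stopped and read Ex 365/Em 440 for AC50.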

Assay [2] concerns the target Cytochrome P450 1A2 (Homo sapiens) (UniProt P05177). In words: p450-cyp1a2 (AID 410; calls by dose curve; also: potency is read from the fitted curve at half-maximal effect). The settings on record: recombinant CYP1A2, luciferin-ME demethylation, luminescence; series mostly up to 57 µM. In a few lines: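 Human CYP1A2 (20nM) demethylated Luciferin-ME at its Km (100uM) in 100mM KPO4. After 10 min compound preincubation, NADPH regeneration ran the reaction 60 min at room temperature. Luciferin was read by luminescence, normalized to 57 uM furafylline.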

Assay [3] in a line: NFAT Signaling Pathway (AID 444; active = well fitted curve in either direction with a large enough effect, not every such curve was filed as active;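 also: carbachol stimulus at about its EC50 of 1 µM final; % is scaled to controls: 0 for no effect and ±100 for the full control effect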). The settings on record: Jurkat NFAT-bla M1, carbachol, beta-lactamase ratio, 5 h; at 7.69 µM (top of the series) unless noted. In a few lines:
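Jurkat cells carrying an NFAT-driven β-lactamase reporter and co-transfected muscarinic M1 receptor were treated with compound plus carbachol (1 uM final, an EC50 level) for 5 h at 37 °C. CCF4 loading followed for 1 h at RT; 460/530 nm ratio gave %activity.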

A short description of assay [4]: Stat Signaling Pathway (AID 446; active = well fitted curve in either direction with a large enough effect, not every such curve was filed as active;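 also: ME-180 cervical cancer cells given 40 pM IL-6 alongside compound; SIE-controlled beta-lactamase reporter measured as 460/530 nm FRET emission ratio; % is scaled to controls: 0 for no effect and ±100 for the full control effect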). To be noted: ME-180 SIE beta-lactamase reporter, IL-6 stimulated, 5 h; at 7.69 µM (top of the series) unless noted. In a few lines:
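ME-180 cells carrying a SIE-driven beta-lactamase reporter are stimulated with 40 pM IL-6 for 5 h at 37C in the presence of compound. The 460/530 nm FRET substrate ratio is read after 2.5 h at RT. Data are normalised to 300 pM IL-6 and to 125 nM JAK inhibitor controls.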

Assay [5] addresses Glucocorticoid receptor (Homo sapiens) (UniProt P04150). The assay can be described thus: GR-EFC Redistribution (AID 451; calls by dose curve; also: potency is read from the fitted curve at half-maximal effect). To be noted: CHO-K1 GR-EFC translocation, beta-gal luminescence, 2 h. In a few lines:
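CHO-K1 cells stably expressing nuclear-localized β-gal enzyme acceptor and GR fused C-terminally to the enzyme donor fragment; ligand-driven nuclear translocation restores β-gal by complementation. Compounds titrated up to 46 uM final, 2 h at 37 °C; luminescence read.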

Assay [6] addresses Mitogen-activated protein kinase 10 (Mus musculus) (UniProt Q61831). In words: JNK3 AlphaScreen Assay (AID 530; active = well fitted curve in either direction with a large enough effect, not every such curve was filed as active;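 also: kinase came from lysate of stimulated human HepG2 cells; % is scaled to controls: 0 for no effect and ±100 for the full control effect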). To be noted: JNK3 lysate, c-Jun phosphorylation; series mostly up to 57.1 µM. In a few lines: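 JNK3 came from HepG2 lysates pre-activated with IL-1beta and TNF-alpha and phosphorylated biotinylated GST-cJun (1-79) at 10 uM ATP, pH 7.6, room temperature. Compounds were titrated. AlphaScreen signal used anti-phospho-cJun (Ser73) antibody.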
On the technique in general: Alpha assays give light when donor and acceptor beads are brought close together.

For assay [7], the target named is 3',5'-cyclic-AMP phosphodiesterase 4B (Homo sapiens) (UniProt Q07343). In words: qHTS Assay for Inhibitors of PDE-IV (AID 607; active = well fitted activation curve with a large enough effect in the main read-out, with a control signal flat, not every such curve was filed as active; also: % of control where 0% means no effect). To be noted: HEK293 ACTOne CNG channel cells, membrane potential fluorescence; series mostly up to 22.9 µM. In a few lines: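 HEK293 ACTOne cells with CNG channel (1000/well), endogenous PDE4; membrane potential dye, compounds up to 22.9 uM final. Fluorescence Ex 535/Em 590; RO 20-1724 (100 uM final) as reference.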
(In general: qHTS replaces the single test concentration by a dilution series.)

Assay [8] has as its target Cytochrome P450 3A4 (Homo sapiens) (UniProt P08684). In words: qHTS Assay for Inhibitors and Substrates of Cytochrome P450 3A4 (AID 884). Also: nearly all actives have a fitted effect of over 50% in size. Also: potency is read from the fitted curve at half-maximal effect. The settings on record: recombinant CYP3A4, Luciferin-PPXE luminescence; series mostly up to 57.1 µM. In a few lines: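 20 nM human CYP3A4 with 25 uM Luciferin-PPXE (at KM) in 200 mM KPO4, preincubated 10 min with compound; NADPH regeneration started a 60 min RT reaction. Luciferin detected by luminescence, normalized to 57 uM ketoconazole as full inhibition.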

The target is the same in assay [9]. The assay can be described thus: qHTS Assay for Activators of Cytochrome P450 3A4 (AID 885). Also: nearly all actives have a fitted effect of over 65% in size. The settings on record: recombinant CYP3A4, Luciferin-PPXE luminescence, 60 min; series mostly up to 57.1 µM. In a few lines: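 Human CYP3A4 (20 nM) with Luciferin-PPXE at 25 uM (its KM) in 200 mM KPO4; 10 min compound preincubation, then NADPH regeneration and 60 min reaction at RT. Luciferin read by luminescence; normalized to 57 uM ketoconazole full inhibition.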

Assay [10] is described as follows: qHTS Assay for Lipid Storage Modulators (AID 1519; calls by dose curve). The settings on record: Drosophila S3 cells, BODIPY lipid droplet/cell ratio, laser cytometry, cells loaded with oleic acid. In a few lines: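 Cells seeded at 5,000 per well were treated with compounds over a concentration series and loaded with oleic acid (400 uM, as added). Lipid droplet fluorescence (488 nm excitation, 500-530 nm channel) was read by laser-scanning cytometry and normalized to 20 uM Triacsin C.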

Assay [11] deals with Dual specificity protein kinase CLK4 (Homo sapiens) (UniProt Q9HAZ1). In words: qHTS Assay for Inhibitors of CDC-like Kinase 4 (Kinase-Glo Assay) (AID 1770). Also: potency is read from the fitted curve at half-maximal effect; nearly all actives have a fitted effect of over 65% in size. To be noted: recombinant Clk4, Kinase-Glo ATP depletion luminescence; series mostly up to 66.7 µM. In a few lines:
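Substrate mix (RS peptide 100 uM, ATP 1 uM) dispensed, compound pinned in, then Clk4 added to 25 nM final. Incubated 4.5 h at RT; Kinase-Glo reagent added, luminescence read after 5 min.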

Assay [12] has as its target Ubiquitin carboxyl-terminal hydrolase 1 (Homo sapiens) (UniProt O94782). In words: Inhibitors of USP1/UAF1: Pilot qHTS (AID 504865).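 Also: rhodamine fluorescence freed from ubiquitin-rhodamine substrate followed over time; top concentration of the series differs between compounds; % is scaled to controls: 0 for no effect and ±100 for the full control effect; nearly all actives have a fitted effect of over 35% in size.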 To be noted: purified USP1/UAF1, Ub-rhodamine cleavage fluorescence; series mostly up to 54.9 µM. In a few lines:
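In 50mM HEPES pH 7.8 containing 0.5mM EDTA, 1mM TCEP, 0.1 mg/ml BSA and 0.01% Tween-20, 1nM USP1/UAF1 is exposed to compound for 15 min, then Ub-Rho (150nM final) is added and fluorescence is read over time.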

Assay [13] addresses Rap guanine nucleotide exchange factor 3 (Homo sapiens) (UniProt O95398). In words: Confirmatory qHTS for antagonist of cAMP-regulated guanine nucleotide exchange factor 3 (EPAC1) (AID 1645880).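 Also: plate controls were DMSO only for no effect and full effect of the ATA control for full effect; nearly all actives have a fitted effect of over 55% in size.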 The settings on record: EPAC1 Rap1B-BODIPY-GDP exchange, fluorescence; series mostly up to 115 µM. In a few lines:
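Nucleotide exchange uses 100 nM EPAC1, 250 nM RAP1B-BODIPY-GDP and 50 uM GDP, with compounds in a concentration-titration series. After 5 min at room temperature, fluorescence (480 nm ex/540 nm em) is read every 5 min for 30 min. Data are normalized to control ATA and DMSO.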

The target is the same in assay [14]. In words: Confirmatory qHTS for agonist of cAMP-regulated guanine nucleotide exchange factor 3 (EPAC1) (AID 1645881).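 Also: EPAC1 catalysed release of BODIPY-GDP from Rap1B seen as fluorescence loss; 100% = effect of cAMP agonist control; nearly all actives have a fitted effect of over 75% in size.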 The settings on record: EPAC1 Rap1B BODIPY-GDP exchange fluorescence; series mostly up to 154 µM.
The target of assay [15] is Rap guanine nucleotide exchange factor 4 (Homo sapiens) (UniProt Q8WZA2). The assay can be described thus: Confirmatory qHTS for agonist of cAMP-regulated guanine nucleotide exchange factor 4 (EPAC2) (AID 1645884).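 Also: nucleotide exchange releases bodipy-GDP from Rap1 and this lowers its fluorescence; % is scaled to controls: 0 for no effect and ±100 for the full control effect; nearly all actives have a fitted effect of over 65% in size.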 The settings on record: EPAC2 GEF activity, Rap1B-BODIPY-GDP fluorescence; series mostly up to 154 µM.
Assay [16] has the same target. In words: Confirmatory qHTS for antagonist of cAMP-regulated guanine nucleotide exchange factor 4 (EPAC2) (AID 1645885). Also: % is scaled to controls: 0 for no effect and ±100 for the full control effect; nearly all actives have a fitted effect of over 25% in size. To be noted: EPAC2 Rap1B-BODIPY-GDP exchange fluorescence, biochemical; series mostly up to 114 µM.
Assay [17] deals with Glucocorticoid receptor (Homo sapiens) (UniProt P04150). The assay can be described thus: GR-GFP Redistribution (AID 450;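 active = compounds whose dose series gives a full or clear partial fitted curve of increased nuclear translocation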; also: potency is read from the fitted curve at half-maximal effect). To be noted: U2OS GR-GFP nuclear translocation, laser cytometry, 2 h.
A short description of assay [18]: AP1 Signaling Pathway (AID 357; active = well fitted curve in either direction with a large enough effect, not every such curve was filed as active;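 also: ME-180 reporter cells stimulated with EGF at its EC50 level; % is scaled to controls: 0 for no effect and ±100 for the full control effect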). The settings on record: ME-180 (cervical carcinoma) AP-1-bla reporter, EGF-induced, beta-lactamase ratio, 5 h; at 7.69 µM (top of the series) unless noted. In a few lines:
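Cells are seeded overnight, exposed to compound titrations and an EC50 level of EGF for 5 hours at 37 °C, then loaded with CCF4 dye for 2.5 hours. Beta-lactamase activity under the AP-1 element is read as a blue/green ratio.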

Assay [19] in a line: Confirmation and Secondary Assay for Modulators of Hemoglobin Beta Chain Splicing at IVS2 705 locus (AID 930).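 Also: HeLa cells stably expressing the EGFP-705 splicing reporter; GFP fluorescence per well restored by corrected splicing of the IVS2-705 intron in EGFP; % of control where 0% means no effect.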 The settings on record: HeLa EGFP-705 splicing reporter, GFP fluorescence, 48 h; series mostly up to 38.3 µM. In a few lines:
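Assay measures total GFP intensity per well in HeLa EGFP-705 cells after 2 days with compound; mis-splicing normally truncates EGFP, so fluorescence indicates corrected splicing.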

Where [20] appears, read: measured here: cell count channel max response.
The mark [21] stands for this setting: measured here: lipid channel max response.

Several values for one entry are separate records, joined by “and”; a condition that tells them apart may be missing. Equal entries are not always repeated. Inconclusive results are not listed. Activity calls are given as the source filed them. Unless noted, calls follow the shape of the dose curve; as a rule, active = well fitted curve in the direction sought with a large enough effect; inconclusive = small, poorly fitted or top-dose-only effect, or another doubt; inactive = no such curve, though single readings can be large; an effect the other way counts as inactive or inconclusive. Bounds are passed on as bounds.

Glucocorticoid receptor (Homo sapiens), sequence (P04150 whole entry, looked up, the tested form may be a part): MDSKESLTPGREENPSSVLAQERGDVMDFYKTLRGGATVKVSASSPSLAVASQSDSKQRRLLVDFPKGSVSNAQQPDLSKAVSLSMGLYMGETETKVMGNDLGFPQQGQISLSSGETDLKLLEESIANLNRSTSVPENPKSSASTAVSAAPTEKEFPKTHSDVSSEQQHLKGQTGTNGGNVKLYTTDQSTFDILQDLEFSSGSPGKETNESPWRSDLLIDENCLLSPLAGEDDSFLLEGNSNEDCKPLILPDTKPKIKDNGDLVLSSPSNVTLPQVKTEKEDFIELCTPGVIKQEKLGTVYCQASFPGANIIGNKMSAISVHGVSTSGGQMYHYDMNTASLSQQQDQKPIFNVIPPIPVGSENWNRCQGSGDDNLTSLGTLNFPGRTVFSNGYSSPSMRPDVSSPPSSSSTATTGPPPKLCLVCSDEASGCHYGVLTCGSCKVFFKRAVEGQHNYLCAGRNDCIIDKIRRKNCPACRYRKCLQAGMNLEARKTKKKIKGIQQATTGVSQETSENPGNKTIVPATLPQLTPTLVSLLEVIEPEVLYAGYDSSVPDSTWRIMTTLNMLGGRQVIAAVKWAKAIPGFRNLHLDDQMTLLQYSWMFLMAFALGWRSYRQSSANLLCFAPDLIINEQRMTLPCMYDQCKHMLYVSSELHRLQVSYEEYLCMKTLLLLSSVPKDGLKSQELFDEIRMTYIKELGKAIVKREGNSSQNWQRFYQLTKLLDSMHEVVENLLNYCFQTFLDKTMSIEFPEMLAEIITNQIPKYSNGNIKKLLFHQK
Ubiquitin carboxyl-terminal hydrolase 1 (Homo sapiens), sequence (O94782 whole entry, looked up): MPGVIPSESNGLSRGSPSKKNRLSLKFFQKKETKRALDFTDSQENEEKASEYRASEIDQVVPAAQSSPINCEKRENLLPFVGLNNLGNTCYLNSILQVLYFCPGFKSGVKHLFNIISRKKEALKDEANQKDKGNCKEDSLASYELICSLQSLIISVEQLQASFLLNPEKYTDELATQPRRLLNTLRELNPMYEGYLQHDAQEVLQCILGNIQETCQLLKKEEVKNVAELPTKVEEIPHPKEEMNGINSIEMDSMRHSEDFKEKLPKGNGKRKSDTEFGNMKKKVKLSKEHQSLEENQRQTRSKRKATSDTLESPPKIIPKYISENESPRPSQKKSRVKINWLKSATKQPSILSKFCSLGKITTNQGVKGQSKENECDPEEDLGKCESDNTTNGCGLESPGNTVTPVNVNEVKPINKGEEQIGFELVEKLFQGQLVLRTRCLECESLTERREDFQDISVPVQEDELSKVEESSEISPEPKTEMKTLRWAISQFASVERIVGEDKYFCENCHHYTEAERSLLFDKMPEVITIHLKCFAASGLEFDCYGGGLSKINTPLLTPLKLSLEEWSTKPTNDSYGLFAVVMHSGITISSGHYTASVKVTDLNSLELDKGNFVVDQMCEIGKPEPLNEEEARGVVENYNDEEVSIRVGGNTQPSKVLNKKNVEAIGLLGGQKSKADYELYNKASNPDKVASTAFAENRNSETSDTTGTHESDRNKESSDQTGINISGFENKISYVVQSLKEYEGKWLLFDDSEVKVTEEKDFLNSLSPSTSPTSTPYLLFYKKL
Cytochrome P450 3A4 (Homo sapiens), sequence (P08684 whole entry, looked up): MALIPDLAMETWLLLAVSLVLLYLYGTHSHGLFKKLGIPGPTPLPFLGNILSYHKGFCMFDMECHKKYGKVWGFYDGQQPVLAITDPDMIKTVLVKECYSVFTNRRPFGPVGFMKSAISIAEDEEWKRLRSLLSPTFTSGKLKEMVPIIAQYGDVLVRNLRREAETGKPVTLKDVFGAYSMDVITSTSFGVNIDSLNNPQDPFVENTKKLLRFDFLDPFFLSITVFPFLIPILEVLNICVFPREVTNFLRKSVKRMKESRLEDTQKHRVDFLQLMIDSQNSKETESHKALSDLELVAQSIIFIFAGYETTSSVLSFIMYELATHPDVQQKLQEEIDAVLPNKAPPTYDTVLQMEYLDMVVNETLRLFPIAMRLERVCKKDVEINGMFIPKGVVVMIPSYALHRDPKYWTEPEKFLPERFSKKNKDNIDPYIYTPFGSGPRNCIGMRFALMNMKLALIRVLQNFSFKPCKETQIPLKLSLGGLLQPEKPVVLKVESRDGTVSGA
Rap guanine nucleotide exchange factor 3 (Homo sapiens), sequence (O95398 whole entry, looked up): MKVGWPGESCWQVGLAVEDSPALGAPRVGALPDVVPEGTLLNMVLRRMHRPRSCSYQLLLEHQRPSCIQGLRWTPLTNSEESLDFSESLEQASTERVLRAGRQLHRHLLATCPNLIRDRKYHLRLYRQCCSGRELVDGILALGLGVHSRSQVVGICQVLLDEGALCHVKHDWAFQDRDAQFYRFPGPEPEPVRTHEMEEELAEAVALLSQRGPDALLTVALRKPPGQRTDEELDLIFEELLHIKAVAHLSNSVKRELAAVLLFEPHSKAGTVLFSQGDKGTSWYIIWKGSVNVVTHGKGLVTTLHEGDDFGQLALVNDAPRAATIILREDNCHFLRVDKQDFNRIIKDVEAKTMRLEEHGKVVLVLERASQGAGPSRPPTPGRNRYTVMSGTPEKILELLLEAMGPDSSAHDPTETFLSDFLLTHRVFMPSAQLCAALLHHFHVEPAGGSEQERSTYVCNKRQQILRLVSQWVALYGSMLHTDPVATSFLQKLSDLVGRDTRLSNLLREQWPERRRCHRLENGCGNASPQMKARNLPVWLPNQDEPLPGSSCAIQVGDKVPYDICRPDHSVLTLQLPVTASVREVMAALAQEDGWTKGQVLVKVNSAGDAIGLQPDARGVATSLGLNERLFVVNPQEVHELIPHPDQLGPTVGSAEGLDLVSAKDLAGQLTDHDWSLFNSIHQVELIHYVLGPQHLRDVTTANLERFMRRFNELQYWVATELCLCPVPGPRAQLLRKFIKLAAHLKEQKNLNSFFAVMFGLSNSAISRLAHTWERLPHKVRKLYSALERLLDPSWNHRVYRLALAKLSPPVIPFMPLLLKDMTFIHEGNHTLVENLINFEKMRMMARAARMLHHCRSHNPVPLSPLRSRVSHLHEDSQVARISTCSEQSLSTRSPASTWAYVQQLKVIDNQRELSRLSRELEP
Cytochrome P450 1A2 (Homo sapiens), sequence (P05177 whole entry, looked up): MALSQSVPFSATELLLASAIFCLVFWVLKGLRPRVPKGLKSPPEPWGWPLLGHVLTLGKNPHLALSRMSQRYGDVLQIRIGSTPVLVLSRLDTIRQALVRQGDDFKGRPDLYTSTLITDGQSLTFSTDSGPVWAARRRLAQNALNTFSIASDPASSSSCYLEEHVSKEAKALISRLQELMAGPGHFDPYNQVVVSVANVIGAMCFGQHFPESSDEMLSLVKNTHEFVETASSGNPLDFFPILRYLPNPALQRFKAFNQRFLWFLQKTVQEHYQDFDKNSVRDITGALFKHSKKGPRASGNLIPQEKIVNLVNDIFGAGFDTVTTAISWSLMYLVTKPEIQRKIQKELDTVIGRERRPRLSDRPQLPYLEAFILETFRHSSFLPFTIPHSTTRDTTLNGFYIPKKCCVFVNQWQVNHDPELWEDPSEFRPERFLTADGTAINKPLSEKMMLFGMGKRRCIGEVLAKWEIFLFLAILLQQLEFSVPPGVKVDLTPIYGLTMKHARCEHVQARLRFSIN
Rap guanine nucleotide exchange factor 4 (Homo sapiens), sequence (Q8WZA2 whole entry, looked up): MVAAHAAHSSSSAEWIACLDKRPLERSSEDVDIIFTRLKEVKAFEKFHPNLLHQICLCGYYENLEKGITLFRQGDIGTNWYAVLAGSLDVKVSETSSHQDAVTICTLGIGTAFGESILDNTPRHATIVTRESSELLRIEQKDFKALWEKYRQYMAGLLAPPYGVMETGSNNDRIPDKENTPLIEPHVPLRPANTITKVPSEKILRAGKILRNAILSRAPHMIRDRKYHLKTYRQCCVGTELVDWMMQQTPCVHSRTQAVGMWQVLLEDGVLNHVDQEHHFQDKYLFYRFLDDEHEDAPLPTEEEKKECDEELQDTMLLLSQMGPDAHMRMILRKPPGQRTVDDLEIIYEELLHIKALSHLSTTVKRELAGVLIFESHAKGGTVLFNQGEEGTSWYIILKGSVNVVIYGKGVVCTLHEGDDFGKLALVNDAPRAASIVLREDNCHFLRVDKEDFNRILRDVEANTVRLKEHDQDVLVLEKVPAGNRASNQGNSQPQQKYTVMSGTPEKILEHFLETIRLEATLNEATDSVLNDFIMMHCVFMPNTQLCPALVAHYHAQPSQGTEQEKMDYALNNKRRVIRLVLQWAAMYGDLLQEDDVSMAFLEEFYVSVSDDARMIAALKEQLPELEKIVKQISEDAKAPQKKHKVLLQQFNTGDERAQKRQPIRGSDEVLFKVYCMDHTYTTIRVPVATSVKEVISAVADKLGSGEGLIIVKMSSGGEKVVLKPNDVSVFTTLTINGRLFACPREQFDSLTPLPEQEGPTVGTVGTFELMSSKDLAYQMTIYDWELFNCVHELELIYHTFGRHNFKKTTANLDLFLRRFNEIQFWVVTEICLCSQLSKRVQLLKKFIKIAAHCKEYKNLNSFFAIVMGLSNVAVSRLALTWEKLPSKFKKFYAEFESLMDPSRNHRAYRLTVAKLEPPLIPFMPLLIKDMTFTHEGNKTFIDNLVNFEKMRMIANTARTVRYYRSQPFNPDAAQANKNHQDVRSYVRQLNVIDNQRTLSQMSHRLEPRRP
Dual specificity protein kinase CLK4 (Homo sapiens), sequence (Q9HAZ1 whole entry, looked up): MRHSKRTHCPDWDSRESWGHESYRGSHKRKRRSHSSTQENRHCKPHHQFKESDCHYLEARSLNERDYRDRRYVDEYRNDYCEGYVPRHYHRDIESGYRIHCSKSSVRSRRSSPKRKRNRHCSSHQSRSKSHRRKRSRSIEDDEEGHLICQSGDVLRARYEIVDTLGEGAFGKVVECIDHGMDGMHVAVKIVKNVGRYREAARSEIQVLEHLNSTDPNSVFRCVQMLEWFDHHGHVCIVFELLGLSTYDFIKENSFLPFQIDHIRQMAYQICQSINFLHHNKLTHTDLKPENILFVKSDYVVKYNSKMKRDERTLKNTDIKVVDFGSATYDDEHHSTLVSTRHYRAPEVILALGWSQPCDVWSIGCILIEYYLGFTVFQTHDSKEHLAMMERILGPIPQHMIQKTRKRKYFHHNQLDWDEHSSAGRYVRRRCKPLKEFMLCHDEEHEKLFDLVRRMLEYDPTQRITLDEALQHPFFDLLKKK

As for `COc1ccc2[nH]cc(CCNc3ncnc4ccc(-c5ccc6c(c5)OCO6)cc34)c2c1`, the Potency is > 11.4 µM (inactive) in assay [1]; 0.631 µM (active) in assay [2]; > 46 µM (inactive) in assay [5]; 2 µM (active) in assay [8]; 0.316 µM (active) in assay [11]. Besides, the activity change, negative = inhibition in assay [3] is -23.8% (inactive); in assay [10] (at 57.5 µM (top of the series)), 2.76% (inactive). In [4], the activity, negative = inhibition is -24.8% (inactive). Besides, the Potency result in assay [6], in [7], in assay [9], in assay [12], in assay [13] and in [14] was “inactive” throughout. The Potency entry in assay [15] and in assay [16] was “inactive” in each case. In addition, the max response in assay [10] (setting [20]) was -4.39%; in [10] (setting [21]), -5.39%.

Take `O=C(c1csnn1)N1CCC2(CCCN(c3ccc(-c4ccccc4)cc3)C2)CC1`: the Potency entry in assay [2], in assay [6], in [7] and in assay [9] was “inactive” in each case. Moreover, the activity change, negative = inhibition in assay [3] was -15.8% (inactive). Moreover, the activity, negative = inhibition in assay [4] is 1.9% (inactive). Moreover, the Potency in [5] was > 46 µM (inactive); in assay [8] it was 7.94 µM (active).

`N#CCCn1c(=O)c(-c2ccc(F)cc2)nc2cnc(Oc3cccc(Cl)c3)nc21`: the Potency in [2] was 0.501 µM (active); in assay [17], > 9.22 µM (inactive); in assay [5], > 46 µM (inactive). Further, the Potency entry in assay [6] and in [7] was “inactive” throughout.

Turning to `CCCNC(=O)N1N=C(c2ccc(N)cc2)c2cc3c(cc2[C@H]1C)OCO3`, the Potency in assay [2] was 3.98 µM (active); in assay [17], > 46 µM (inactive); in assay [5], > 46 µM (inactive); in [8], 1.26 µM (active). The Potency entry in assay [9] is “inactive”.

On to `Cn1cccc1C(=O)N1CCC2(CCCN(c3ccncc3)C2)CC1`, for which the activity change, negative = inhibition in [18] was 11.9% (inactive). The activity, negative = inhibition in assay [4] is 0.921% (inactive). Also, the Potency in assay [5] was > 46 µM (inactive). Besides, the Potency result in assay [6] and in assay [7] was “inactive” in each case.

In the case of `CC(=O)Oc1ccccc1C(=O)Oc1ccccc1C(=O)O`, the activity change, negative = inhibition is 6.88% [at 17.2 µM] (inactive) in assay [18], 3.91% [at 17.2 µM] (inactive) in assay [3], -1.86% (inactive) in assay [10] (at 25.7 µM (top of the series)) and -0.43% (inactive) in [10] (at 57.5 µM (top of the series)). Moreover, the Potency in assay [2] was 12.6 µM (active); in [17] it was > 20.6 µM (inactive); in assay [5], > 20.6 µM (inactive). Further, in [4], the activity, negative = inhibition is 8.87% [at 17.2 µM] (inactive). Besides, the Potency entry in assay [6], in assay [8] and in assay [12] was “inactive” each time. For the same compound, the call in assay [19] was inactive. Besides, the max response was -2.66% and 0.474% in assay [10] (setting [20]); -5.13% and 0.698% in assay [10] (setting [21]).

In the case of `COc1cccc(-c2cc(NCCc3c[nH]c4ccc(OC)cc34)ncn2)c1`, the Potency is > 11.4 µM (inactive) in assay [1]; 0.794 µM (active) in [2]; > 46 µM (inactive) in assay [17]; > 46 µM (inactive) in [5]; 7.94 µM (active) in assay [8]; 4.47 µM (active) in assay [11]. Moreover, the activity change, negative = inhibition in [18] is -7.38% (inactive); in assay [3] it was -9.49% (inactive); in assay [10] (at 57.5 µM (top of the series)) it was 7.02% (inactive). Moreover, in assay [4], the activity, negative = inhibition is -5.09% (inactive). The Potency entry in [7], in [9], in assay [12], in [13], in assay [14] and in assay [15] was “inactive” each time. Moreover, in [16], the Potency entry was “inactive”. Moreover, the max response stood at 8.88% in assay [10] (setting [20]) and 13.2% in [10] (setting [21]).
